# Results filed as inconclusive are left out. A call without a number means that no potency is given here. Values without a mark were called inactive. Calls of active or inactive are those of the source. Calls follow the shape of the dose curve; as a rule, active = well fitted curve in the direction sought with a large enough effect; inconclusive = small, poorly fitted or top-dose-only effect, or another doubt; inactive = no such curve, though single readings can be large; an effect the other way counts as inactive or inconclusive.
# Assays:
# [1] = target: Rap guanine nucleotide exchange factor 3 (Homo sapiens) (UniProt O95398); experiment: Confirmatory qHTS for agonist of cAMP-regulated guanine nucleotide exchange factor 3 (EPAC1) (AID 1645881);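 also: EPAC1 catalysed release of BODIPY-GDP from Rap1B seen as fluorescence loss; nearly all actives have a fitted effect of over 75% in size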
# Rap guanine nucleotide exchange factor 3 (Homo sapiens), sequence (O95398 whole entry, looked up): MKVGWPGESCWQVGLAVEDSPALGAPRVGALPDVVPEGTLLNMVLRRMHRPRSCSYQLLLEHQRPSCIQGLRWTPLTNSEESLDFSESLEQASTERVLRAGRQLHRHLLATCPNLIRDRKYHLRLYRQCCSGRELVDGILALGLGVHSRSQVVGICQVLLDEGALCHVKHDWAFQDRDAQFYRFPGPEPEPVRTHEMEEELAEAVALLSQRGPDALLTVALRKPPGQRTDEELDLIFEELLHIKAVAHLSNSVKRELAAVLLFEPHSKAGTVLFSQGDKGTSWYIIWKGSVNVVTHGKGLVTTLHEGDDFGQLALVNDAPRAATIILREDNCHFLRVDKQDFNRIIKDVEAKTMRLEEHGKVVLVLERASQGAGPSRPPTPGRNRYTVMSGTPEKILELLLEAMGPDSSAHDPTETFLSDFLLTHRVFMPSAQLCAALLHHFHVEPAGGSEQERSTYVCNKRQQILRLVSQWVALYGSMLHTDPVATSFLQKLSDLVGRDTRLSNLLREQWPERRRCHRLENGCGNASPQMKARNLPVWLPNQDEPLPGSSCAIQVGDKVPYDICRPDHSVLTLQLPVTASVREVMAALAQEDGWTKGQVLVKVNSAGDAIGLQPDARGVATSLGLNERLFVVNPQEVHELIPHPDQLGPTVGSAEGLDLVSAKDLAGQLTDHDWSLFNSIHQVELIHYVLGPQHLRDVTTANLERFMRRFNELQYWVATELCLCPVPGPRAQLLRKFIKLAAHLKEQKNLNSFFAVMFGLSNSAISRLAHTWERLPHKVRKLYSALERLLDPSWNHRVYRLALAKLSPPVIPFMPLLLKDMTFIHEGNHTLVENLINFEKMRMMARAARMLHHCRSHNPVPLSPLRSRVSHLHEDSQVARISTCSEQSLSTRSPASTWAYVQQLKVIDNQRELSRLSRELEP
# [2] = target: Rap guanine nucleotide exchange factor 4 (Homo sapiens) (UniProt Q8WZA2); experiment: Confirmatory qHTS for agonist of cAMP-regulated guanine nucleotide exchange factor 4 (EPAC2) (AID 1645884);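 also: nucleotide exchange releases bodipy-GDP from Rap1 and this lowers its fluorescence; nearly all actives have a fitted effect of over 65% in size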
# Rap guanine nucleotide exchange factor 4 (Homo sapiens), sequence (Q8WZA2 whole entry, looked up): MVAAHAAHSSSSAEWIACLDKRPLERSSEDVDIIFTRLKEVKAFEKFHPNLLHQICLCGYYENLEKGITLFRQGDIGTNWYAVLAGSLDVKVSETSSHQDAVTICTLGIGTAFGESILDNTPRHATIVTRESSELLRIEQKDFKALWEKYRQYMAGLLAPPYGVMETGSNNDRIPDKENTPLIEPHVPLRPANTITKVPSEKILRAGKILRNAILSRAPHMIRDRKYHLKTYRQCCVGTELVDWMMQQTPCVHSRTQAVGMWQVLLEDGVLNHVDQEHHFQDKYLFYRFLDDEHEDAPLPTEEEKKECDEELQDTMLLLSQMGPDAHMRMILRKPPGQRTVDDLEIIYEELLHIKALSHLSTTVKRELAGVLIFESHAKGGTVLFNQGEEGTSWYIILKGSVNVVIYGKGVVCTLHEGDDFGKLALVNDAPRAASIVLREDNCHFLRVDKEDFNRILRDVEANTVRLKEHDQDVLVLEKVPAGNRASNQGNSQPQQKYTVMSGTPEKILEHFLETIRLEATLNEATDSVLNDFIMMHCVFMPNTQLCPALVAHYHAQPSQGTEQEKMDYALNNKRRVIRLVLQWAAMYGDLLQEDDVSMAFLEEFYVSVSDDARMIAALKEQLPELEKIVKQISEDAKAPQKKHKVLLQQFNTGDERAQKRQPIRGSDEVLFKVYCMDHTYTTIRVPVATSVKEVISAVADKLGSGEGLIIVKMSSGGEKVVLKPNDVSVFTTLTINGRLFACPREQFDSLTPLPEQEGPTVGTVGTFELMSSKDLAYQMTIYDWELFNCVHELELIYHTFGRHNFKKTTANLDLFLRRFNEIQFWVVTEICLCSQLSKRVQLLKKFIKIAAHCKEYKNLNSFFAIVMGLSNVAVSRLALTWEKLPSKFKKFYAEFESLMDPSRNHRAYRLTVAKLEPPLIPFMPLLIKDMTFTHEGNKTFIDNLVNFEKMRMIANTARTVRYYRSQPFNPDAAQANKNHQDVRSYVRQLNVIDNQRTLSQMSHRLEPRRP
# [3] = target: Rap guanine nucleotide exchange factor 4 (Homo sapiens) (UniProt Q8WZA2); experiment: Confirmatory qHTS for antagonist of cAMP-regulated guanine nucleotide exchange factor 4 (EPAC2) (AID 1645885); also: nearly all actives have a fitted effect of over 25% in size; also: potency is read from the fitted curve at half-maximal effect
# [4] = target: Rap guanine nucleotide exchange factor 3 (Homo sapiens) (UniProt O95398); experiment: Counterscreen qHTS for antagonist of cAMP-regulated guanine nucleotide exchange factor 3 (EPAC1) (AID 1645888);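 also: fluorescence loss as bound BODIPY-GDP is released from Rap1B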
# Outline: (§1)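 Rap1B–BODIPY-GDP (250 nM) with 50 uM GDP; compounds pin-transferred to 9.74 nM–152 uM final (activator) or from 7.32 nM upwards (inhibitor). Fluorescence Ex/Em 480/540 nm read at 5 and 30 min, then after adding cAMP or buffer, at room temperature.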
# [5] = target: Rap guanine nucleotide exchange factor 3 (Homo sapiens) (UniProt O95398); experiment: Counterscreen qHTS for agonist of cAMP-regulated guanine nucleotide exchange factor 3 (EPAC1) (AID 1645889); also: nearly all actives have a fitted effect of over 40% in size
# Outline: as §1
smiles,measurement,setting,value
Cc1noc(C)c1COc1ccccc1C(=O)NC(C)c1ccc(Cl)cc1 (stereo not drawn),Potency,[1],inactive
same,Potency,[2],inactive
same,Potency,[3],33.8 µM (active)
same,Potency,[4],inactive
C[C@H](CO)N1C[C@H](C)[C@H](CN(C)Cc2cccc(O)c2)OCc2ccccc2-c2c(n(C)c3ccccc23)C1=O,Potency,[1],inactive
same,activation,[2],"8.26% [at 17.1 µM, percent relative to cAMP agonist control]"
same,Potency,[3],inactive
same,"activity change, negative = inhibition",[4],-3.58% [at 30.8 µM]
Cc1cccc(N(Cc2ccccc2)C(=O)CSC(C)C(=O)Nc2cc(C)on2)c1 (stereo not drawn),Potency,[1],inactive
same,Potency,[2],inactive
same,Potency,[3],95.3 µM (active)
same,Potency,[4],inactive
Cc1csc(NC(=O)CSc2sc3c(O)cc(=O)[nH]c3c2C#N)n1,Potency,[1],inactive
same,Potency,[2],inactive
same,Potency,[3],inactive
same,Potency,[4],inactive
Nc1ccccc1C(=O)NNc1c2ccccc2nc2ccccc12,Potency,[1],inactive
same,Potency,[2],inactive
same,Potency,[3],inactive
same,Potency,[4],inactive
O=C(COc1ccccc1-c1ccccc1)NCc1ccco1,Potency,[1],inactive
same,Potency,[2],inactive
same,outcome,[3],inactive [at 12.7 µM]
same,Potency,[4],inactive
O=C(O)c1ccc(/C=N/NC(=O)c2cc(-c3ccc4c5c(cccc35)CC4)n[nH]2)cc1,Potency,[1],inactive
same,Potency,[2],inactive
same,Potency,[3],inactive
same,Potency,[4],inactive
O=S1(=O)N=C(N(Cc2cccs2)c2ccc(O)cc2)c2ccccc21,Potency,[1],inactive
same,Potency,[2],inactive
same,Potency,[3],inactive
same,Potency,[4],inactive
CCOC(=O)c1cc2c(ccn2C)n1CC(=O)N1CCN(c2cccc(C(F)(F)F)c2)CC1,Potency,[1],inactive
same,activation,[2],"0% [at 17.1 µM, percent relative to cAMP agonist control]"
same,Potency,[3],inactive
same,"activity change, negative = inhibition",[4],12.9% [at 30.8 µM]
Cc1cccc(C)c1NC(=O)Cn1c(=O)n(Cc2ccc(C(=O)NCc3ccco3)cc2)c(=O)c2sccc21,Potency,[1],inactive
same,Potency,[2],inactive
same,Potency,[3],inactive
same,Potency,[4],inactive
Cc1ccc(C(=O)c2cn(Cc3cccc(F)c3)c3nc(C)ccc3c2=O)cc1,Potency,[1],inactive
same,Potency,[2],inactive
same,Potency,[3],inactive
same,Potency,[4],inactive
COc1ccc(C(=O)NC2(C(F)(F)F)NC(=O)N(CCCc3ccccc3)C2=O)c(OC)c1OC (stereo not drawn),Potency,[1],inactive
same,activation,[2],"12.9% [at 17.1 µM, percent relative to cAMP agonist control]"
same,Potency,[3],inactive
same,"activity change, negative = inhibition",[4],-10.8% [at 30.8 µM]
N=C1/C(=C\c2ccc(-c3cccc(Cl)c3)o2)C(=O)N=C2SC=C(c3ccccc3)N12,Potency,[1],inactive
same,Potency,[2],inactive
same,Potency,[3],inactive
same,Potency,[4],inactive
CCC(CO)n1c(SCc2cc([N+](=O)[O-])cc3c2OCOC3)nc2ccccc2c1=O (stereo not drawn),Potency,[1],inactive
same,activation,[2],"10.3% [at 17.1 µM, percent relative to cAMP agonist control]"
same,Potency,[3],inactive
same,"activity change, negative = inhibition",[4],19.8% [at 30.8 µM]
O=S(=O)(Nc1cc(Sc2ncn[nH]2)c(O)c2ccccc12)c1ccccc1,Potency,[1],inactive
same,activation,[2],"4.4% [at 17.1 µM, percent relative to cAMP agonist control]"
same,Potency,[3],inactive
same,"activity change, negative = inhibition",[4],3.32% [at 30.8 µM]
O=C1N(Cc2ccccc2)c2ccccc2C1(O)c1c[nH]c2ccccc12 (stereo not drawn),Potency,[1],inactive
same,Potency,[2],inactive
same,Potency,[3],inactive
same,Potency,[4],inactive
C=Cc1ccc(Cn2nc(-c3ccccc3)ccc2=O)cc1,Potency,[1],inactive
same,activation,[2],"-8.97% [at 17.1 µM, percent relative to cAMP agonist control]"
same,Potency,[3],inactive
same,"activity change, negative = inhibition",[4],-16.6% [at 30.8 µM]
O=C(NNC(=O)c1ccccc1F)c1cccc(-n2cccc2)c1,Potency,[1],inactive
same,Potency,[2],inactive
same,Potency,[3],inactive
same,Potency,[4],inactive
COc1ccc(OC)c(NC(=O)C2(C)CCN2CCc2ccccc2)c1 (stereo not drawn),Potency,[1],inactive
same,Potency,[2],inactive
same,Potency,[3],42.6 µM (active)
same,Potency,[4],inactive
Brc1cc2c(cc1CSc1ncccn1)OCO2,Potency,[1],inactive
same,activation,[2],"-6.54% [at 17.1 µM, percent relative to cAMP agonist control]"
same,Potency,[3],inactive
same,"activity change, negative = inhibition",[4],-28.4% [at 30.8 µM]
Cc1ccc(C)c(OC(C)C(=O)Nc2ccc(S(=O)(=O)Nc3nccs3)cc2)c1 (stereo not drawn),Potency,[1],inactive
same,Potency,[2],inactive
same,Potency,[3],33.8 µM (active)
same,Potency,[4],inactive
CN(C)C(CNC(=O)c1cc(-c2ccco2)nc2ccccc12)c1ccccc1 (stereo not drawn),Potency,[1],inactive
same,activation,[2],"5.95% [at 17.1 µM, percent relative to cAMP agonist control]"
same,Potency,[3],inactive
same,"activity change, negative = inhibition",[4],-8.2% [at 30.8 µM]
Cc1ccc(-c2nc3c(c(=O)[nH]c(=O)n3Cc3ccccc3)n2C)o1,Potency,[1],inactive
same,Potency,[2],inactive
same,Potency,[3],inactive
same,Potency,[4],inactive
CCCCc1ccc(NS(=O)(=O)c2cc3c4c(c2)CC(=O)N4CCC3)cc1,Potency,[1],inactive
same,Potency,[2],inactive
same,Potency,[3],inactive
same,Potency,[4],inactive
CC1=NN(c2ccc(C)c(C)c2)C(=O)C1C(c1cccc(O)c1)C1C(=O)N(c2ccc(C)c(C)c2)N=C1C (stereo not drawn),Potency,[1],inactive
same,activation,[2],"7.48% [at 17.1 µM, percent relative to cAMP agonist control]"
same,Potency,[3],inactive
same,"activity change, negative = inhibition",[4],19.9% [at 30.8 µM]
COc1ccccc1-c1nnc(SCC(=O)c2ccc(C3CCCCC3)cc2)n1Cc1ccco1,Potency,[1],inactive
same,Potency,[2],inactive
same,Potency,[3],inactive
same,Potency,[4],inactive
COc1ccc(OC)c(Nc2cc3ccccc3c(=O)[nH]2)c1,Potency,[1],inactive
same,Potency,[2],inactive
same,Potency,[3],inactive
same,Potency,[4],inactive
CCOC(=O)Cc1cc(=O)n2[nH]c(-c3ccccc3)c(-c3ccccc3)c2n1,Potency,[1],inactive
same,Potency,[2],inactive
same,Potency,[3],inactive
same,Potency,[4],inactive
C/C=C/COC(=O)c1[nH]c2c(c1C)C(=O)CC(c1ccco1)C2 (stereo not drawn),Potency,[1],inactive
same,Potency,[2],inactive
same,Potency,[3],inactive
same,Potency,[4],inactive
COc1ccc(N2Cc3cccc(C(=O)Nc4ccc(C(C)C)cc4)c3C2=O)cc1,Potency,[1],inactive
same,Potency,[2],inactive
same,Potency,[3],inactive
same,Potency,[4],inactive
CCOC(=O)c1c(C)oc2c1c(C=NCCO)c(O)c1ccccc12,Potency,[1],inactive
same,activation,[2],"10.2% [at 17.1 µM, percent relative to cAMP agonist control]"
same,Potency,[3],inactive
same,"activity change, negative = inhibition",[4],33.4% [at 30.8 µM]
CCn1c(=O)c2sccc2n2c(CCCC(=O)N3CCN(c4cc(Cl)ccc4C)CC3)nnc12,Potency,[1],inactive
same,Potency,[2],inactive
same,Potency,[3],inactive
same,Potency,[4],inactive
CCCC1=C/C(=C/c2ccc(-c3ccccc3OC)o2)C(=O)O1,Potency,[1],inactive
same,activation,[2],"1.16% [at 17.1 µM, percent relative to cAMP agonist control]"
same,Potency,[3],inactive
same,"activity change, negative = inhibition",[4],-9.78% [at 30.8 µM]
COc1ccccc1N1CSC2=C(C#N)C(c3ccc(SC)cc3)CC(=O)N2C1 (stereo not drawn),Potency,[1],inactive
same,activation,[2],"7.57% [at 17.1 µM, percent relative to cAMP agonist control]"
same,Potency,[3],inactive
same,"activity change, negative = inhibition",[4],-2.77% [at 30.8 µM]
Cc1ccc(C)c(-c2ccc(=O)n(C(C)C(=O)Nc3ccccc3C(F)(F)F)n2)c1 (stereo not drawn),Potency,[1],inactive
same,Potency,[2],inactive
same,outcome,[3],inactive [at 12.7 µM]
same,Potency,[4],inactive
CC(=O)c1sc2nc(CSc3nnnn3-c3ccccc3)[nH]c(=O)c2c1C,Potency,[1],inactive
same,activation,[2],"0.183% [at 17.1 µM, percent relative to cAMP agonist control]"
same,Potency,[3],inactive
same,"activity change, negative = inhibition",[4],-6.43% [at 30.8 µM]
same,activation,[5],8.36% [at 30.8 µM]
O=C(C1CC1)N1CCCC(c2ccc(Cl)cc2)=N1,Potency,[1],inactive
same,activation,[2],"-19.8% [at 17.1 µM, percent relative to cAMP agonist control]"
same,Potency,[3],inactive
same,"activity change, negative = inhibition",[4],-19% [at 30.8 µM]
same,activation,[5],-0.772% [at 30.8 µM]
CC(=O)Nc1cccc(C(=O)/C=C/c2ccc(F)cc2)c1,Potency,[1],inactive
same,Potency,[2],inactive
same,Potency,[3],inactive
same,Potency,[4],inactive
same,Potency,[5],inactive
O=C(Nc1ccc(NC(=O)c2ccco2)c(Cl)c1)c1ccc2c(c1)OCCO2,Potency,[1],inactive
same,Potency,[2],inactive
same,Potency,[3],inactive
same,Potency,[4],inactive
same,Potency,[5],inactive
O=C(CCC1N=C2c3ccccc3N=C(SCc3ccc(Cl)cc3)N2C1=O)NCc1cccs1 (stereo not drawn),Potency,[1],inactive
same,Potency,[2],inactive
same,Potency,[3],inactive
same,Potency,[4],inactive
same,Potency,[5],inactive
Cc1ccc(CSC2=NCCN2S(=O)(=O)c2ccc(F)cc2)cc1,Potency,[1],inactive
same,activation,[2],"1.66% [at 17.1 µM, percent relative to cAMP agonist control]"
same,Potency,[3],inactive
same,"activity change, negative = inhibition",[4],-7.41% [at 30.8 µM]
same,activation,[5],4.55% [at 30.8 µM]
O=C(NCCc1ccccc1)c1ccc(Cn2c(SCc3cccc(F)c3)nc3cccnc32)cc1,Potency,[1],inactive
same,Potency,[2],inactive
same,Potency,[3],inactive
same,Potency,[4],inactive
COc1ccccc1N(CC(=O)Nc1cc(C)on1)S(=O)(=O)c1ccc(Cl)cc1,Potency,[1],inactive
same,activation,[2],"2.18% [at 17.1 µM, percent relative to cAMP agonist control]"
same,Potency,[3],inactive
same,"activity change, negative = inhibition",[4],-8.9% [at 30.8 µM]
same,activation,[5],29.1% [at 30.8 µM]
CC1(C)C=Cc2cc(-c3coc4cc(O)cc(O)c4c3=O)cc(O)c2O1,Potency,[1],inactive
same,Potency,[2],inactive
same,Potency,[3],inactive
same,Potency,[4],inactive
same,Potency,[5],inactive
Cc1onc(-c2c(F)cccc2Cl)c1C(=O)OCc1cnc(Cl)s1,Potency,[1],inactive
same,Potency,[2],inactive
same,Potency,[3],26.9 µM (active)
same,Potency,[4],inactive
same,Potency,[5],inactive
CCN(CC)c1ccc(/C=C2/C(=O)c3ccc(C(=O)O)cc3C2=O)cc1,Potency,[1],inactive
same,activation,[2],"4.11% [at 17.1 µM, percent relative to cAMP agonist control]"
same,Potency,[3],inactive
same,"activity change, negative = inhibition",[4],8.07% [at 30.8 µM]
same,activation,[5],9.24% [at 30.8 µM]
Cc1ccc(-n2c(CCC(=O)O)ccc2-c2cccs2)cc1Cl,Potency,[1],inactive
same,Potency,[2],inactive
same,outcome,[3],inactive [at 12.7 µM]
same,Potency,[4],inactive
Cc1ccc(-c2nnc(Nc3ccc(OCC(N)=O)cc3)c3ccccc23)cc1S(N)(=O)=O,Potency,[1],inactive
same,Potency,[2],inactive
same,Potency,[3],inactive
same,Potency,[4],inactive
same,Potency,[5],inactive
Cc1ccc(Cl)cc1NC(=O)Nc1cn(CC(C)C)c(=O)c2ccccc12,Potency,[1],inactive
same,Potency,[2],inactive
same,outcome,[3],inactive [at 12.7 µM]
same,Potency,[4],inactive
same,Potency,[5],inactive

# Reference: PubChem BioAssay (NCATS)
